Data reported in PubChem BioAssay (NCATS).
Records with an inconclusive call do not appear. A call without a number means that no potency is given here. Active and inactive are the calls of the source. Calls come from the whole dose curve; as a rule, active = well fitted curve in the direction sought with a large enough effect; inconclusive = small, poorly fitted or top-dose-only effect, or another doubt; inactive = no such curve, though single readings can be large; an effect the other way counts as inactive or inconclusive.

Legend:
[1] = target: ATP-dependent 6-phosphofructokinase (Trypanosoma brucei brucei) (UniProt O15648); assay: qHTS Assay to Find Inhibitors of T. brucei phosphofructokinase: hit validation (AID 492961); details: T. brucei PFK, ADP-Glo luminescence; series mostly up to 51.4 µM
Sequence of ATP-dependent 6-phosphofructokinase (Trypanosoma brucei brucei) (O15648 whole entry, looked up): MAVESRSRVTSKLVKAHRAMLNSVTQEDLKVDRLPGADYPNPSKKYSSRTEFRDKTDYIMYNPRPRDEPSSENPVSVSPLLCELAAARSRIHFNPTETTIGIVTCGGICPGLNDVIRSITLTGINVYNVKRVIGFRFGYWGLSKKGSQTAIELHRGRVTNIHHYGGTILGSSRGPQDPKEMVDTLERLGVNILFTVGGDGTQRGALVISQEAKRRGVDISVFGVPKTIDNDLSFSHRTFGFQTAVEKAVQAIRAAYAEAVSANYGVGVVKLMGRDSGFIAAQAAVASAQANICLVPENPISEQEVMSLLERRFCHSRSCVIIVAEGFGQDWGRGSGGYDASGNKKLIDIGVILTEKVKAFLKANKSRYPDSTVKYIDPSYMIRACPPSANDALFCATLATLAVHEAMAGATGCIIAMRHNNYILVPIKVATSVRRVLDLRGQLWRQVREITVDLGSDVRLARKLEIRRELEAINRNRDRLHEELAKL
Method in brief: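 Luminescence from ADP-Glo reports ADP generated as T. brucei PFK (1.25 nM) phosphorylates 0.5 mM fructose-6-phosphate using 0.1 mM ATP. Reactions ran 45 min at room temperature, pH 8.0.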

[2] = target: M-phase phosphoprotein 8 (Homo sapiens) (UniProt Q99549); assay: qHTS Validation Assay for Inhibitors for MPP8 Chromodomain Interactions with Methylated Histone Tails (AID 488949); details: AlphaScreen MPP8 binding to H3K9me3 peptide; series mostly up to 57.1 µM; note: nearly all actives have a fitted effect of over 55% in size; note: potency is the fitted concentration of half-maximal effect
Sequence of M-phase phosphoprotein 8 (Homo sapiens) (Q99549 whole entry, looked up): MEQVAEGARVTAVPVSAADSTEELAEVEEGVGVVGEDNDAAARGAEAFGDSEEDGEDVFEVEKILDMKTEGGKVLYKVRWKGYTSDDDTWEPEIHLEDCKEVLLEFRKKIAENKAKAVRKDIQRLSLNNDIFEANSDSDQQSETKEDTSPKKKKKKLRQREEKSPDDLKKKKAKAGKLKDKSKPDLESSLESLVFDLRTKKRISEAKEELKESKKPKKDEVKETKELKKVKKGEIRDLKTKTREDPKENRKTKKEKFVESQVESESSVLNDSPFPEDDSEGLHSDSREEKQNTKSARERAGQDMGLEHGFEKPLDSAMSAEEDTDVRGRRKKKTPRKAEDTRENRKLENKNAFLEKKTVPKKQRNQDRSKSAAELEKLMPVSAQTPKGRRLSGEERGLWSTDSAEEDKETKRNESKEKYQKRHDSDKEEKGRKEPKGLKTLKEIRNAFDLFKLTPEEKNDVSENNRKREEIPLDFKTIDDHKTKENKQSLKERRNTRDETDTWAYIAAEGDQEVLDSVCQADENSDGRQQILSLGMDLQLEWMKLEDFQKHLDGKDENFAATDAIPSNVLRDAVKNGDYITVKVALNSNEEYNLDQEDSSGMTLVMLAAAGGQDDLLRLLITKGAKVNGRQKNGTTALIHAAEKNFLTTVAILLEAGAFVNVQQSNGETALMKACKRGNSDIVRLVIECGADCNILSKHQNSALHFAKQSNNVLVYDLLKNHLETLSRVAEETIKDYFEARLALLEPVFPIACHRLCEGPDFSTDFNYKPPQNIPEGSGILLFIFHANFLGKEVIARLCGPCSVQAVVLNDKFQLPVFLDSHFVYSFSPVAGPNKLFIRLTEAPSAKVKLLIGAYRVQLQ
Method in brief: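 Disruption of the preformed MPP8–trimethyl-H3K9 peptide complex (both 50 nM, 30 min, RT) is measured after 30 min compound exposure, using AlphaScreen proximity beads; aurintricarboxylic acid titration serves as plate control.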

[3] = target: Chromobox protein homolog 1 (Homo sapiens) (UniProt P83916); assay: qHTS Validation Assay for Inhibitors of HP1-beta Chromodomain Interactions with Methylated Histone Tails (AID 488953); details: HP1-beta chromodomain / methylated histone peptide binding assay; series mostly up to 114 µM;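 note: loss of AlphaScreen luminescence from HP1-beta binding biotinylated H3K9me3 peptide; nearly all actives have a fitted effect of over 50% in size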
Sequence of Chromobox protein homolog 1 (Homo sapiens) (P83916 whole entry, looked up): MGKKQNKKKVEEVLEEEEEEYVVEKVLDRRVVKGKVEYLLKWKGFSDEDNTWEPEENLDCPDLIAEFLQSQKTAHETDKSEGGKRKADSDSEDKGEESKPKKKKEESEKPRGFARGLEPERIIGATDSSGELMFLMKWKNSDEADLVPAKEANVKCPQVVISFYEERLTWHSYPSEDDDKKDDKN
Method in brief: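 Compounds pinned into a preassembled complex of HP1-beta and trimethyl-K9 histone H3(1-18) biotin peptide (50 nM each; PBS pH 7.4, 0.01% Tween-20). After 30 min, bead-based AlphaScreen detection followed.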

[4] = target: Methanococcus maripaludis chaperonin (MmCpn) (UniProt Q6LX38); assay: High-Throughput Screening for Modulators of Cytosolic Chaperonin Activity: MmCpn Primary Screen (AID 488978); details: Purified MmCpn ATPase activity, ADP HTRF detection, 10 min; series mostly up to 76.9 µM;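 note: 50 nM MmCpn enzyme hydrolysing 30 µM ATP at 37 °C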
Sequence of Methanococcus maripaludis chaperonin (MmCpn) (Q6LX38 1-543): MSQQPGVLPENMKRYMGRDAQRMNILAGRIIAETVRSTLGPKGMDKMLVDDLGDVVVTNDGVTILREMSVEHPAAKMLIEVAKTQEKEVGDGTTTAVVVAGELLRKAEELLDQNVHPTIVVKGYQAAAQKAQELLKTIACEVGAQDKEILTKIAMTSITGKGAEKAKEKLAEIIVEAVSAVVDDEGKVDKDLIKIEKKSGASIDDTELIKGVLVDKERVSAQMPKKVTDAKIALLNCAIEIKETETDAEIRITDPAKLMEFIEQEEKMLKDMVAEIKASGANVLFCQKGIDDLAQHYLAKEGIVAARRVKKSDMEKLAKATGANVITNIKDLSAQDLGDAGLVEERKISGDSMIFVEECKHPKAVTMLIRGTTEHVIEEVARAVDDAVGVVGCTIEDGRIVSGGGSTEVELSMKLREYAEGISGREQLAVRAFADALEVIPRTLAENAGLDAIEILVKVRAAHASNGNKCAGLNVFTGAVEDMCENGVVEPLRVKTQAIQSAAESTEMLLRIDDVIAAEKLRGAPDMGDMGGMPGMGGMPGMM
Text: Chaperonins are key components of the cellular chaperone machinery. These large complexes consist of two stacked 7-9 membered rings, each containing a central cavity. Substrates are folded within the cavity in an ATP-dependent manner. TRiC is a complex of eight different, essential proteins. As each of the genes encoding the eight subunits is essential for cell viability and no protocol has been developed to overexpress this enzyme to high levels, several groups have turned to the archaeal homolog of TRiC from Methanococcus maripaludis (MmCpn) as a model system for the study of the type II chaperonin family.
MmCpn was kindly provided by the laboratory of Judith Frydman.
1. Dispense 1.5 ul enzyme of either TriC at 100 nM or MmCpn at 50 nM final concentration.
2. Transfer 23 nl of compound to plate, incubate 5 min at RT.
3. 1.5 ul ATP at 30 uM at final concentration dispensed into plate.
4. Incubate for 10 minutes at 37C (MmCPN), 30C (TriC).
5. 3 ul of the Cisbio ADP Transcreener HTRF detection reagent prepared according to protocol dispensed into plate.
6. Incubate for 5 minutes.
7. Read using EnVision plate reader at Excitation = 320nm and Emission = 590nm, 665nm

[5] = target: D(1A) dopamine receptor (Homo sapiens) (UniProt P21728); assay: HTS Assay for Allosteric Agonists of the Human D1 Dopamine Receptor: Primary Screen for Agonists (AID 488981); details: Inducible HEK293 T-REx D1 cells, calcium-flux fluorescence, 180 s kinetic; series mostly up to 41.8 µM
Sequence of D(1A) dopamine receptor (Homo sapiens) (P21728 whole entry, looked up): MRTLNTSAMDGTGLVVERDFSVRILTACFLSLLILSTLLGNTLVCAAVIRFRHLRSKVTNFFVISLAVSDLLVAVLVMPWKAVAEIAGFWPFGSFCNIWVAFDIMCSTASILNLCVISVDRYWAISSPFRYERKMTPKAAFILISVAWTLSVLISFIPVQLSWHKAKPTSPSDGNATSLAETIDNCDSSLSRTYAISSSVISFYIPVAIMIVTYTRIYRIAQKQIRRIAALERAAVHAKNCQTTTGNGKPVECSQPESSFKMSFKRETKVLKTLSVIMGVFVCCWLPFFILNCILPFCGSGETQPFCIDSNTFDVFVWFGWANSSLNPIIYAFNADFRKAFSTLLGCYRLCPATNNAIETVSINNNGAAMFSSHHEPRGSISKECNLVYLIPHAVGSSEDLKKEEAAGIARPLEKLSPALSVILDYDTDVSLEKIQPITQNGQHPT
Method in brief: (§1)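 Tetracycline-induced HEK293 Trex D1 cells with forced coupling to calcium, loaded with no-wash calcium dye; kinetic fluorescence read 180 s after compound addition for agonism, then a further 180 s after an EC20 dopamine challenge for potentiation.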

[6] = target: D(1A) dopamine receptor (Homo sapiens) (UniProt P21728); assay: HTS Assay for Allosteric Agonists of the Human D1 Dopamine Receptor: Primary Screen for Potentiators (AID 488982); details: HEK293 T-REx D1 inducible cells, calcium flux, kinetic fluorescence; series mostly up to 8.37 µM
Method in brief: as §1

[7] = target: D(1A) dopamine receptor (Homo sapiens) (UniProt P21728); assay: HTS Assay for Allosteric Agonists of the Human D1 Dopamine Receptor: Primary Screen for Antagonists (AID 488983); details: D1 receptor cell assay, antagonist mode, qHTS titration; series mostly up to 41.8 µM;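 note: calcium flux response to an EC80 dopamine challenge measured with no-wash dye; nearly all actives have a fitted effect of over 65% in size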
Method in brief: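 In this primary screen, compounds are applied to calcium-dye-loaded HEK293 T-REx cells with force-coupled D1 expression induced overnight at 30 C. An EC80 of dopamine follows the 180 s compound phase, and calcium is monitored for a further 180 s.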

[8] = target: Transient receptor potential cation channel subfamily V member 1 (Homo sapiens) (UniProt Q8NER1); assay: HTS Assay for Compounds that Act as Enhancers of the Vanilloid Receptor 1 (AID 488979); details: TRPV1-expressing cells, enhancer of channel activity, stimulated with capsaicin at EC20; series mostly up to 41.7 µM
Sequence of Transient receptor potential cation channel subfamily V member 1 (Homo sapiens) (Q8NER1 whole entry, looked up): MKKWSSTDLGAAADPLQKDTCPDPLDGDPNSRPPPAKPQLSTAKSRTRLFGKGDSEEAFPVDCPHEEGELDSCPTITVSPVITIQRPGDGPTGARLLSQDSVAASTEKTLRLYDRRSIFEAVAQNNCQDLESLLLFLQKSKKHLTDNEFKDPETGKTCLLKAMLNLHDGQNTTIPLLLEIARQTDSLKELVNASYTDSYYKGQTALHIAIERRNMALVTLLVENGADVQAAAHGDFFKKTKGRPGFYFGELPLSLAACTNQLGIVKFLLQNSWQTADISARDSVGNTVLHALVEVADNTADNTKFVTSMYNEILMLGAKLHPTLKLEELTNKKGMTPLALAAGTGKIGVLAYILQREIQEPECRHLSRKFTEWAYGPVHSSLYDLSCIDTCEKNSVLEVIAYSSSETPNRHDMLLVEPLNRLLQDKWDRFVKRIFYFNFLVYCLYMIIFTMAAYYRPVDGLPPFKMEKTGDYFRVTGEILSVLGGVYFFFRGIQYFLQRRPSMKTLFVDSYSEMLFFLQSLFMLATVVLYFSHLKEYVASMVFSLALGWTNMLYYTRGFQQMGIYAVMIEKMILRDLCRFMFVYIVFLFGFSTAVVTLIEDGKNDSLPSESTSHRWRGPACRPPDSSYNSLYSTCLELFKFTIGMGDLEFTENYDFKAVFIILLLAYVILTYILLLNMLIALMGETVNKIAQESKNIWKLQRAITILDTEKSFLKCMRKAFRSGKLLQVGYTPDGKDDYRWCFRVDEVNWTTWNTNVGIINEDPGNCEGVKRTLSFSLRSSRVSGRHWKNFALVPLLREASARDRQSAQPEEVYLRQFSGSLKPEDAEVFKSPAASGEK
Method in brief: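 TRPV1 cells loaded with Fluo-8 calcium dye; compound added and Ca2+ signal (ex 480/em 520 nm) followed 3 min, then capsaicin at EC20 added and read 2 more min to detect enhancement.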

[9] = target: Thyrotropin receptor (Homo sapiens) (UniProt P16473); assay: qHTS Assay for Antagonists of the Thyroid Stimulating Hormone Receptor (AID 488980); details: TSHR-expressing cells, cAMP antagonist read-out; series mostly up to 57.5 µM
Sequence of Thyrotropin receptor (Homo sapiens) (P16473 whole entry, looked up): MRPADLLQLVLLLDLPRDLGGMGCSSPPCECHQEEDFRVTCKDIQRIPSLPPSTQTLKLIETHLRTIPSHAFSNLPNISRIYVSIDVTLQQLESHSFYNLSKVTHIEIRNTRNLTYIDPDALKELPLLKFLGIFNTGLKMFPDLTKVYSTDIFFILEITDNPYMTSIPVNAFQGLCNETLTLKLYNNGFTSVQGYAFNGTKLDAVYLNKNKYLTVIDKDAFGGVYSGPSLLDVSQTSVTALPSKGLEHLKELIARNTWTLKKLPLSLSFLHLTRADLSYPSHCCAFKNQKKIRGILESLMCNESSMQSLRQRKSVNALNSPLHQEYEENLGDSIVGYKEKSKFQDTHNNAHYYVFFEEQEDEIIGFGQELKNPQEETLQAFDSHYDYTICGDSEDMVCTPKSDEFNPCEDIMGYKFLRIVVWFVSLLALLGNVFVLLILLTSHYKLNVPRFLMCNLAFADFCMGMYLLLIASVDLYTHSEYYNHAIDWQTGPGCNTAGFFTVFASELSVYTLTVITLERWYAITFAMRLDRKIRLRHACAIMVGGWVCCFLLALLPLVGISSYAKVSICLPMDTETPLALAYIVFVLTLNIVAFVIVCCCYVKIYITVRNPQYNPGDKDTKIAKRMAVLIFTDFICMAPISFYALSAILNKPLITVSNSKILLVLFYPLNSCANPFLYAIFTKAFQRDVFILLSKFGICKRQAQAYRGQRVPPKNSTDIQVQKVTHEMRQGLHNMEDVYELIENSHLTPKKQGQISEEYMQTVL
Method in brief: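 Cells expressing human TSHR (HEK293) are dispensed in HBSS/HEPES containing 70 uM RO 20-1724, compound is added, then TSH at EC80 (4 nM final). Antibody in lysis buffer follows, 30 minutes at room temperature before HTRF detection.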

[10] = target: Tyrosyl-DNA phosphodiesterase 1 (Homo sapiens) (UniProt Q9NUW8); assay: Confirmation Assay for Inhibitors of Tyrosyl-DNA Phosphodiesterase (TDP1) (AID 489007); details: recombinant human TDP1 enzymatic activity, dose-response; note: potency is the fitted concentration of half-maximal effect; nearly all actives have a fitted effect of over 40% in size
Sequence of Tyrosyl-DNA phosphodiesterase 1 (Homo sapiens) (Q9NUW8 whole entry, looked up): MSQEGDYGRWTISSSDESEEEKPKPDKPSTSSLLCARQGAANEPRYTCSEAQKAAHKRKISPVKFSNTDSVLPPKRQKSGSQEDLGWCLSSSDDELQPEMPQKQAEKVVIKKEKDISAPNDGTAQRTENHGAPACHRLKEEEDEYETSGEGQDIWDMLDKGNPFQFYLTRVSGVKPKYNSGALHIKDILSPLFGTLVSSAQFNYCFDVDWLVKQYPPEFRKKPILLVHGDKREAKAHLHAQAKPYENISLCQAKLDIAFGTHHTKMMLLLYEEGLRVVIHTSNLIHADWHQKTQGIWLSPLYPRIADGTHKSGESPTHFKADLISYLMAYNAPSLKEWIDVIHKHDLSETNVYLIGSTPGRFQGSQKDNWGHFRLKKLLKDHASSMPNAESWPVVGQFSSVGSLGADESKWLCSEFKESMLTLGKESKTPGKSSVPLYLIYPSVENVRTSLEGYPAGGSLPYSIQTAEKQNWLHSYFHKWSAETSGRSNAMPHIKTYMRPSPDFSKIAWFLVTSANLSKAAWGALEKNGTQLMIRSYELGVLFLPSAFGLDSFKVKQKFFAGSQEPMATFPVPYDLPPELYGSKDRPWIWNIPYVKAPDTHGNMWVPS
Method in brief: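 Loss of AlphaScreen signal reports Tdp1 cleavage of a dual-labelled DNA substrate. Conditions: 1 nM E. coli-derived enzyme, 15 nM substrate, 15 min compound preincubation, 5 min reaction, 10 min bead incubation, all at room temperature.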

With `Oc1ccc(Cl)cc1Cc1cc(Cl)ccc1O` the Potency [1] was “inactive”.
For `CCCCCCCCCCCCCCCC(=O)O`, the Potency [1] was “inactive”.
With `CCc1ccc(C(=O)C(C)CN2CCCCC2)cc1` (stereo unspecified) the Potency [1] was “inactive”.
`CC(=O)OCC(=O)[C@H]1CC[C@H]2[C@@H]3CCC4=CC(=O)CC[C@]4(C)[C@H]3CC[C@]12C` was tested, and the Potency [1] was “inactive”.
With `CCOc1cc(OCC)c(C(=O)CCC(=O)O)cc1OCC` the Potency [1] was “inactive”.
In the case of `Cc1ccc(O)c([C@H](CCN(C(C)C)C(C)C)c2ccccc2)c1`, the Potency [1] is reported as “inactive”.
With `COP(=O)(OC)OC(c1ccc(Cl)cc1)P(=O)(OC)OC` (stereo unspecified) the Potency [1] was “inactive”.
`COc1cc(C)nc(-n2nc(C)cc2OC)n1` was tested, and the Potency [1] was “inactive”.
With `Nc1nc(N)c(-c2ccccc2)s1` the Potency [1] was “inactive”.
For `CCOCCn1c(N2CCCN(C)CC2)nc2ccccc21`, the Potency [1] was “inactive”.
`CC(C)(C)NC[C@H](O)COc1nsnc1N1CCOCC1` was tested, and the Potency [2] was “inactive”, the outcome [3] was “inactive” and the outcome [4] was “inactive”. The outcome [5] was “inactive”, the outcome [6] was “inactive” and the outcome [7] was “inactive”.
In the case of `O=C1C(=O)c2ccccc2C(O)=C1C1CCC(c2ccc(Cl)cc2)CC1` (stereo unspecified), the Potency [1] is reported as “inactive”.
For `CCC(CC)(CC(=O)Nc1cccc(/C=C/c2nc(C3CCC3)cs2)c1)C(=O)O`, the Potency [1] was “inactive”.
For `O=C(Oc1cccc2cccnc12)c1ccccc1`, the Potency [1] was “inactive”.
In the case of `CCN(CC)CCNC(=O)COc1ccc(OC)cc1`, the Potency [1] is reported as “inactive”.
In the case of `CCCCCCCCCCCCCC(=O)OC(C)C`, the Potency [1] is reported as “inactive”.
In the case of `CN=C(N)NCCC[C@H](N)C(=O)O`, the Potency [2] is reported as “inactive”, the outcome [3] is reported as “inactive” and the outcome [4] is reported as “inactive”. For the same compound, the outcome [5] was “inactive”, the outcome [6] was “inactive” and the outcome [7] was “inactive”.
`CC(=O)OCC1=C(C(=O)O)N2C(=O)[C@@H](NC(=O)CSc3ccncc3)[C@H]2SC1` was tested, and the Potency [2] was 31.6 µM (active), the outcome [8] was “inactive” and the outcome [9] was “inactive”. For the same compound, the Potency [10] was 2 µM (active).
